Sfp inh: Sfp phosphopantetheinyl transferase inhibition. Potency, µM, hits mostly inhibitors. hit rate 3.5% among 310,000. AID 1490. Q9F4F7. Biochemical Sfp PPTase activity, qHTS;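 note: the enzyme is Sfp with the accession as filed and its product quenches rhodamine fluorescence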
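Fluorescence-quenching assay with 15 nM Sfp, 5 uM rhodamine-CoA and 12.5 uM BHQ-2-labelled ybbR peptide in pH 7.6 Hepes/MgCl2 buffer. Enzyme was pre-incubated with compound for 15 min at room temperature. Rate was taken from the 30-min fluorescence change (525/598 nm).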
L3MBTL1 block: inhibitors of human L3MBTL1. Q9Y468. AlphaScreen L3MBTL1–H3K9me1 peptide binding. Potency, µM (titrated, usually from 57.1 µM), most hits filed as inhibitors. hit rate 0.66% among 230,000; note: nearly all actives have a fitted effect of over 60% in size
Target sequence (Q9Y468 whole entry, looked up): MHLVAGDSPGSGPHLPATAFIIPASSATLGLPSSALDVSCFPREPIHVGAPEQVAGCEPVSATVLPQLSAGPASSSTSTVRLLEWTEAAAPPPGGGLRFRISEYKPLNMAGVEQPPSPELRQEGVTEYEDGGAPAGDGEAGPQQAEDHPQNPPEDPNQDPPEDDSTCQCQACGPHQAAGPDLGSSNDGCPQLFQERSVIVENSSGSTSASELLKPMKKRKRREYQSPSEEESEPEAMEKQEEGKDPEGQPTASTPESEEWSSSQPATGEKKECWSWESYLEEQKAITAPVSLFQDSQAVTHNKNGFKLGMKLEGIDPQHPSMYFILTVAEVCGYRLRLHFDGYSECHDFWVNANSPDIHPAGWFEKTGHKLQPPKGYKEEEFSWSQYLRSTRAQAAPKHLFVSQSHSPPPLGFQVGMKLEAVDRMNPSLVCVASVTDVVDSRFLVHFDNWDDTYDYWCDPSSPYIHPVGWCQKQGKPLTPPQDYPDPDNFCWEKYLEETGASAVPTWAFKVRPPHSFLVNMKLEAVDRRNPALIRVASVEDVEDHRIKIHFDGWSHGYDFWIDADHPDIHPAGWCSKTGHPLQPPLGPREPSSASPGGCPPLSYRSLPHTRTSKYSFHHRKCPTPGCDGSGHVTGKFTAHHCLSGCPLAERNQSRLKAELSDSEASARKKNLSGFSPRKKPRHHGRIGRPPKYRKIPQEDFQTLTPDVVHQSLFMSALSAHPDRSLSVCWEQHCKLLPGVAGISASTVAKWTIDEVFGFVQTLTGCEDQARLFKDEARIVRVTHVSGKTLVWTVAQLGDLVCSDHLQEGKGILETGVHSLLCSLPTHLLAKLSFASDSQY
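AlphaScreen proximity signal between nickel-chelate acceptor and streptavidin donor beads (final 10 ug/mL) reports binding of 50 nM L3MBTL1 to 75 nM biotin-H3 K9me1 peptide; complex incubated with compounds 30 min at room temperature; cefsulodin titration as control.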
HP1b binding inh: blocks HP1-beta chromodomain binding to methylated histone tails. AlphaScreen HP1-beta / biotin-H3K9me3 peptide binding. Potency, µM (highest dose often 114 µM), hits mostly inhibitors. hit rate 0.56% among 390,000. AID 540317; note: nearly all actives have a fitted effect of over 70% in size
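AlphaScreen: HP1-beta (50 nM) preformed 30 min with biotin-H3(1-18)K9me3 peptide (50 nM) in PBS pH 7.4, 0.01% Tween-20. Compound added for 30 min at RT, then streptavidin donor/nickel chelate acceptor beads (10 ug/mL) for 30 min.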
G9a inh: inhibitors of human histone lysine methyltransferase G9a; hit rate 8.8% among 350,000; G9a H3K9 monomethylation, AlphaScreen, 2 h; Potency, µM (highest dose often 102 µM), actives largely listed as inhibitors; note: nearly all actives have a fitted effect of over 75% in size
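Step 1: enzyme (final 20 nM) with compound, 15 min RT. Step 2: substrate peptide 500 nM and SAM 20 uM, 2 h RT. Step 3: anti-H3K9me1 antibody and AlphaScreen beads, 10 min, then plate read.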
BAZ2B block: BAZ2B (human) inhibition | Q9UIF8 | AlphaScreen BAZ2B-H3K14Ac peptide displacement | Potency, µM (top dose mostly 114 µM), most hits filed as inhibitors | hit rate 4.4% among 360,000; note: nearly all actives have a fitted effect of over 60% in size
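BAZ2B 50 nM plus b-H3(5-23)K14Ac 50 nM, PBS pH 7.4/0.01% Tween-20, 30 min RT; compound added (max 110 uM), 30 min RT; streptavidin donor/Ni-chelate acceptor beads 10 ug/mL final, 20 min dark; AlphaScreen read.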
JMJD2A Tudor inh: blocks the human JMJD2A Tudor domain | O75164 | AlphaScreen JMJD2A-Tudor / H3K4me3 peptide binding | Potency, µM (titrated, usually from 114 µM), usual class: inhibitors | hit rate 4.4% among 390,000; note: nearly all actives have a fitted effect of over 50% in size
Sfp PPTase conf: Sfp phosphopantetheinyl transferase inhibition, confirmation. shares compounds with Sfp inh. Sfp PPTase enzymatic assay, qHTS titration. Potency, µM (series often up to 114 µM), actives largely listed as inhibitors. hit rate 79% among 380. AID 2701
Sfp PPTase gel: Blocks Sfp PPTase activity, gel read-out. purified Sfp, gel-based phosphopantetheinylation read-out. hit rate 20% among 210. Potency, µM, most hits filed as inhibitors. AID 2707. shares compounds with Sfp inh;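 active = potency below 100 µM; inconclusive = dose-dependent response but potency above 100 µM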;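 note: potency is an IC50 for inhibitors of Sfp transfer activity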
A number is an active result; n = inactive; u = inconclusive; x = no result given; [ ] = remark or other dose. Only some compounds are listed: those with a hit (about 12% of all), similar ones and a draw of the others. Unless noted, calls come from the whole dose curve; as a rule, active = well fitted curve in the direction sought with a large enough effect; inconclusive = small, poorly fitted or top-dose-only effect, or another doubt; inactive = no such curve, though single readings can be large; an effect the other way counts as inactive or inconclusive.

SMILES | Sfp inh | L3MBTL1 block | HP1b binding inh | G9a inh | BAZ2B block | JMJD2A Tudor inh | Sfp PPTase conf | others
COc1ccccc1NC(=O)c1c(NC(=O)CCC(=O)O)sc2c1CCCCC2 | 10µM | n | n | n | n | n | 21µM
Cc1ccc(-c2cnc(-c3ccncc3)o2)cc1 | 56µM | x | n | u | n | n | n | Sfp PPTase gel=n
O=C(O)CCC(=O)Nc1sc2c(c1C(=O)Nc1ccccc1)CCCCC2 | 13µM | x | n | 28µM | n | n | 15µM
CCOc1ccccc1NC(=O)Nc1ccc2nc(N3CCN(C)CC3)cc(C)c2c1 | x | x | n | u | n | u | x
Nc1[nH]c(N=NC(=O)c2ccc(F)cc2)c2ccccc12 | n | n | n | n | u | n | x
COCCNC(=O)c1c(N)sc2c1CCCC2 | 14µM | x | x | u | u | x | 37µM
NC(=O)c1ccc(N=Cc2c(O)ccc3ccccc23)cc1 | x | x | n | x | x | u | x
O=C(Nc1ccc(F)cc1)C1=CC(=O)N2CCN=C2S1 | 0.56µM | n | x | 1µM | u | x | 12µM
O=P(O)(O)OC1[C@H](O)[C@H](OP(=O)(O)O)C(OP(=O)(O)O)[C@H](OP(=O)(O)O)[C@H]1O (stereo partly drawn) | n | x | x | n[2.33 µM] | x | x | x
CN(C)CCCSc1nc2ccccc2s1 | 35µM | n | u | 14µM | u | n | u
Cc1ccc(C)c(CSc2nnc3[nH]c(=O)cc(C)n23)c1 | x | x | n | n | n | n | x
Cc1ccnc2ccc(P(=O)(c3ccccc3)c3ccccc3)cc12 | n | n | x | n | n | x | x
Nc1nc(Cl)nc2c1ncn2C1OC(CO)C(O)C1F (stereo not drawn) | n | x | x | x | x | x | x
O=S1(=O)c2cccc3cccc(c23)N1CCCN1CCN(c2ccc(F)cc2)CC1 | n | x | x | n[12.7 µM] | x | x | x
O=C(COC(=O)C1CC2CCCC(C1)C2=O)c1cccc(Br)c1 (stereo not drawn) | x | n | n | u | n | n | x
Cc1cc2ccccc2n1CCNC(=O)c1ccc(Br)o1 | 13µM | n | u | 35µM | u | u | 24µM
OC(C#Cc1ccccn1)c1cccs1 (stereo not drawn) | 18µM | u | u | n[12.7 µM] | 7.1µM | 45µM | 47µM | Sfp PPTase gel=n
Cc1ccc2c(c1)CCCN2C(=O)Nc1ccc2c(c1)OCO2 | 3.2µM | x | n | u | u | 56µM | u | Sfp PPTase gel=n
CCN(CC)c1ccc(/C=N/NC(=O)C(O)(c2ccccc2)c2ccccc2)o1 | 7.1µM | n | x | 28µM | n | x | 12µM
N=c1c2c3c(sc2ncn1Cc1ccco1)CCCCC3 | 13µM | n | n | n | n | n | n | Sfp PPTase gel=n
O=C(NCCc1cccs1)c1ccc(Cn2c(SCc3ccccc3)nc3cccnc32)cc1 | x | x | n | n | n | n | x
CCN(CC)c1ccc(NC(=O)COC(=O)CSc2ccc(Br)cc2C)cc1 | 3.5µM | u | 16µM | 8.9µM | 10µM | 18µM | u | Sfp PPTase gel=u
COc1ccccc1CNC(=O)CCCn1c(=O)c2ccccc2n(Cc2ccccc2C#N)c1=O | x | x | n | n | n | n | x
Cc1nc(NS(=O)(=O)c2ccccc2)sc1C(=O)NN | n | n | n | n[12.7 µM] | u | n | x
COc1ccc(-c2cc(C)no2)cc1S(=O)(=O)Nc1c(C)cc(C)cc1C | x | x | n | n | n | n | x
SMILES | Sfp inh | L3MBTL1 block | HP1b binding inh | G9a inh | BAZ2B block | JMJD2A Tudor inh | Sfp PPTase conf | others
CN(C)C=Nc1ccccc1C1C=NNC1=O (stereo not drawn) | 18µM | n | x | 40µM | n | x | n
Cc1ccc(C(=O)NC(=S)Nc2ccc(-c3ccc(CO)o3)cc2)cc1 | 7.1µM | x | n | u | x | u | 8.3µM
Cc1cc(SCC(=O)NN)c2cc(Br)ccc2n1 | 22µM | x | n | x | u | n | u
CC(C)[C@H](NC(=O)OC(C)(C)C)c1nnc(S(=O)(=O)Cc2c(F)cccc2Cl)o1 | 14µM | x | n | u | n | n | 30µM | Sfp PPTase gel=u
N#CC1=C(NC=NCc2ccccc2)Oc2ccc3ccccc3c2C1c1ccccc1 (stereo not drawn) | x | x | x | x | x | n | x
CC#CCN1c2ccccc2[C@]23C[C@@H](C(=O)OC)N(S(=O)(=O)c4ccc5c(c4)OCCN5C)C2=NC(C(=O)OC)=C(C(=O)OC)[C@H]13 | n | x | x | x | x | x | x

Source: PubChem
